# Laboratory results reported in PubChem BioAssay (NCATS).
# Where “and” joins values, the source holds several entries; their conditions need not be identical. Identical values can stand only once. Records with an inconclusive call do not appear. A structure can be active in one record and inactive in another. Calls of active or inactive are those of the source. Unless noted, the call rests on the fitted dose curve; in most records, active means well fitted curve in the direction sought with a large enough effect; inconclusive means small, poorly fitted or top-dose-only effect, or another doubt; inactive means no such curve, though single readings can be large; an effect the other way counts as inactive or inconclusive.
# Experiments:
# [1] = Primary qHTS for inhibitors of nuclear receptor binding SET domain protein 2 (NSD2) in an RCH-ACV wild type WT cells (2C) (AID 1645877); further: nearly all actives have a fitted effect of over 70% in size; further: potency means the concentration at half of the fitted maximal effect; on activity change, negative = cell killing: on the % scale 0 is the no-effect control and ±100 the full control effect
# [2] = Primary qHTS for inhibitors of nuclear receptor binding SET domain protein 2 (NSD2) in an isogenic RCH-ACV NSD2 p.E1099K mutant (9B) (AID 1645876); further: nearly all actives have a fitted effect of over 70% in size; further: potency means the concentration at half of the fitted maximal effect; on activity change, negative = viability loss: on the % scale 0 is the no-effect control and ±100 the full control effect
# [3] = molecular target: Catechol O-methyltransferase (Homo sapiens) (UniProt P21964); test: Confirmatory Screen for Target Class Profiling of Small Molecule Inhibitors of Methyltransferases (AID 1745852); settings: MTase-Glo luminescence, SAH detection, recombinant enzyme; measured here: COMT max response; stronger effect = lower value; on activity change, negative = inhibition: on the % scale 0 is the no-effect control and ±100 the full control effect
# [4] = molecular target: Guanidinoacetate N-methyltransferase (Homo sapiens) (UniProt Q14353); test: as above; settings: MTase-Glo luminescence, SAH detection, recombinant enzyme; activity change, negative = inhibition: at 57.3 µM (top of the series) unless noted
# [5] = molecular target: Nicotinamide N-methyltransferase (Homo sapiens) (UniProt P40261); test: as above; settings: MTase-Glo luminescence, SAH detection, recombinant enzyme; measured here: NNMT max response; stronger effect = lower value
# [6] = molecular target: Phenylethanolamine N-methyltransferase (Homo sapiens) (UniProt P11086); test: as above; settings: MTase-Glo luminescence, SAH detection, recombinant enzyme; measured here: PNMT max response; stronger effect = lower value
# [7] = NCATS anti-infectives library activity on the primary C. elegans qHTS viability assay (AID 1745855; calls by dose curve)
# Outline: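 Viability is taken from GFP fluorescence of PE254-GFP-FLuc C. elegans imaged by laser cytometry over 7 days. Ten L1 worms per well grow at 21 °C on TOP10 E. coli capsules with titrated compound; levamisole marks toxicity.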
# Nicotinamide N-methyltransferase (Homo sapiens), sequence (P40261 whole entry, looked up): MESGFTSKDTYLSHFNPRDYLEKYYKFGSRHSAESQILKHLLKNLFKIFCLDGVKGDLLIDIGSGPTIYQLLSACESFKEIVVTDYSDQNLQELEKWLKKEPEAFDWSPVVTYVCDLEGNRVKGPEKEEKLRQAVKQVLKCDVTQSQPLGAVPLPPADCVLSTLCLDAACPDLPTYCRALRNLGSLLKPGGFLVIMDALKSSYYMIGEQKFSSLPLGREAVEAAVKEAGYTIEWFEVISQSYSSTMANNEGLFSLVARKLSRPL
# Catechol O-methyltransferase (Homo sapiens), sequence (P21964 whole entry, looked up): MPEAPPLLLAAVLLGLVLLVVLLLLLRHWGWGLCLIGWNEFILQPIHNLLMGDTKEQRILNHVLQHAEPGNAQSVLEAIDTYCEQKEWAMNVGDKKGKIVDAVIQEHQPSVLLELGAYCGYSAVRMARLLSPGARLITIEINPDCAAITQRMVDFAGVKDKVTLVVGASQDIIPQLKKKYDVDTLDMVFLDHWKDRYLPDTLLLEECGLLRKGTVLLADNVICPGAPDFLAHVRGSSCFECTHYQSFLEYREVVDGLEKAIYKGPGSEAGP
# Phenylethanolamine N-methyltransferase (Homo sapiens), sequence (P11086 whole entry, looked up): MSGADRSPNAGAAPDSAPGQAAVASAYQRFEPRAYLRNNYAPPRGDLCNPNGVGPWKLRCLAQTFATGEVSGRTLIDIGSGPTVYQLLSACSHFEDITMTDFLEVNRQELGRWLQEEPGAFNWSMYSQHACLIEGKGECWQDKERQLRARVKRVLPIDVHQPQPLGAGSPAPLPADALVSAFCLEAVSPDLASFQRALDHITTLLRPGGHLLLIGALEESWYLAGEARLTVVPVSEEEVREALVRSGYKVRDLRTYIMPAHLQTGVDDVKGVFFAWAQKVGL
smiles,measurement,setting,value
CN[C@@H](C)C(=O)N[C@H]1CCCC[C@H]2CC[C@@H](C(=O)N[C@@H](c3ccccc3)c3cn(CCCCc4ccc(CCCCn5cc([C@@H](NC(=O)[C@@H]6CC[C@@H]7CCCC[C@H](NC(=O)[C@H](C)NC)C(=O)N76)c6ccccc6)nn5)cc4)nn3)N2C1=O,Potency,[1],inactive
NC(=O)C1CCCc2c1[nH]c1ccc(Cl)cc21 (centres undefined),Potency,[2],inactive
same,Potency,[1],inactive
CCn1c(-c2nonc2N)nc2c(C#CC(C)(C)O)ncc(OC[C@H]3CCCNC3)c21,Potency,[2],1.32 µM (active)
same,Potency,[1],1.18 µM (active)
CCOc1cc(N2CCC(O)CC2)ccc1Nc1ncc2c(n1)N(C)c1ccccc1C(=O)N2C,Potency,[2],2.35 µM (active)
same,Potency,[1],2.63 µM (active)
COc1ccc(CC2=NN3C([C@@H](CCc4ccccc4)[C@@H](C)O)=NC(C)C3C(=O)N2)cc1OC (some centres undefined),Potency,[1],inactive
CC(C)c1onc(-c2c(Cl)cccc2Cl)c1COc1ccc(/C=C/c2cccc(C(=O)O)c2)c(Cl)c1,Potency,[2],inactive
same,Potency,[1],inactive
CCCn1c(=O)c2[nH]c(C34CC5CC3C[C@@H](C5)C4)nc2n(CCC)c1=O,Potency,[2],inactive
same,Potency,[1],inactive
Cc1cc([C@@H](C)Nc2ccccc2C(=O)O)c2nc(N3CCOCC3)cc(=O)n2c1,Potency,[2],2.24 µM (active) and 1.86 µM (active)
same,Potency,[1],2.51 µM (active) and 1.66 µM (active)
COc1ccccc1[C@H](c1cccc2ccccc12)[C@@](C)(C#N)C(=O)N1CCC(c2cccc(C(F)(F)F)c2)CC1,Potency,[2],inactive
same,Potency,[1],inactive
Cc1cc(SCc2sc(-c3ccc(C(F)(F)F)cc3)nc2C)ccc1OCC(=O)O,Potency,[2],inactive
same,Potency,[1],inactive
COc1ccc(C2=N[C@H](c3ccc(Cl)cc3)[C@H](c3ccc(Cl)cc3)N2C(=O)N2CCNC(=O)C2)c(OC(C)C)c1,Potency,[2],18.6 µM (active)
same,Potency,[1],18.6 µM (active)
CCc1cc(Nc2nccc(-c3c(-c4ccc(OC)c(C(=O)Nc5c(F)cccc5F)c4)nc4ccccn34)n2)c(OC)cc1N1CCC(N2CCN(S(C)(=O)=O)CC2)CC1,Potency,[1],inactive and 5.9 µM (active)
NC(=O)c1ccc(-c2nc(-c3ccc4c(c3)OCCO4)c(-c3ccccn3)[nH]2)cc1,Potency,[2],inactive
same,Potency,[1],inactive
O=C(O)[C@@H](c1ccc(OCc2ccc3ccccc3n2)cc1)C1CCCC1,Potency,[2],inactive
same,Potency,[1],inactive
CCCS(=O)(=O)Nc1ccc(F)c(C(=O)c2c[nH]c3ncc(-c4ccc(Cl)cc4)cc23)c1F,Potency,[2],18.4 µM (active) and inactive
same,Potency,[1],16.4 µM (active) and inactive
same,activity,[3],-8.94%
same,"activity change, negative = inhibition",[4],-0.0685%
same,activity,[5],-26%
same,activity,[6],-12.4%
CO[C@@H]1[C@H](N(C)C(=O)c2ccccc2)C[C@H]2O[C@]1(C)n1c3ccccc3c3c4c(c5c6ccccc6n2c5c31)C(=O)NC4,Potency,[2],1.3 µM (active) and 1.05 µM (active)
same,Potency,[1],1.3 µM (active) and 525 nM (active)
same,Potency,[7],inactive
CCC(C)(C)C(=O)O[C@H]1C[C@@H](C)C=C2C=C[C@H](C)[C@H](CC[C@@H]3C[C@@H](O)CC(=O)O3)[C@H]21,Potency,[2],8.33 µM (active)
same,Potency,[1],8.33 µM (active)
CC1(C)CNc2cc(NC(=O)c3cccnc3NCc3ccncc3)ccc21,Potency,[2],inactive
same,Potency,[1],inactive
Cc1n[nH]c(C)c1Cc1sc2c(c1C(=O)N1C[C@H](O)CO1)c(=O)n(C)c(=O)n2CC(C)C,Potency,[2],inactive
same,Potency,[1],inactive
Cc1cnc(Nc2ccc(OCCN3CCCC3)cc2)nc1Nc1cccc(S(=O)(=O)NC(C)(C)C)c1,Potency,[2],1.83 µM (active) and 2.35 µM (active)
same,Potency,[1],1.83 µM (active) and 1.86 µM (active)
same,activity,[3],-12.3%
same,"activity change, negative = inhibition",[4],-4.99%
same,activity,[5],-31.4%
same,activity,[6],-8.53%
COCCNCCCn1c(C(=O)CF)c(-c2ccc(C)cc2)c2c(N)ncnc21,Potency,[2],18.6 µM (active)
same,Potency,[1],16.6 µM (active)
CN([C@@H](Cc1ccc(OS(=O)(=O)c2cccc3cnccc23)cc1)C(=O)N1CCN(c2ccccc2)CC1)S(=O)(=O)c1cccc2cnccc12,"activity change, negative = viability loss",[2],7.52% [at 4.96 µM] (inactive)
same,"activity change, negative = cell killing",[1],9.55% [at 4.96 µM] (inactive)
COc1c(Cl)cc2c([nH]c3cnccc32)c1NC(=O)c1cccnc1C,Potency,[2],9.34 µM (active)
same,Potency,[1],9.34 µM (active)
O=C1CCCC2=C1C(c1[nH]ncc1Cl)N=C(Nc1nc3ccccc3o1)N2 (centres undefined),Potency,[2],inactive
same,Potency,[1],inactive
